Growth data for eight molecules are collected here from PubChem BioAssay (NCI).

Common to all, as to experiment: NCI-60 one-dose screen, 48 h (100 = growth as untreated, 0 = no growth, -100 = all killed)
Common to all, as to conditions: 10 µM unless noted

Assay [1] deals with HCT-15 colon.
Assay [2] relates to HT29 colon.
Assay [3] has as its system SNB-75 CNS.
The subject of assay [4] is SNB-19 CNS.
Assay [5] concerns U251 CNS.
For assay [6], the system named is PC-3 prostate.
In assay [7] the test system is SK-MEL-5 melanoma.
The subject of assay [8] is UACC-62 melanoma.
For assay [9], the system named is LOX IMVI melanoma.
Assay [10] relates to SK-MEL-28 melanoma.
In assay [11] the test system is SK-MEL-2 melanoma.
Assay [12] deals with EKVX NSCLC.
The test system of assay [13] is SN12C renal.
Assay [14] deals with UO-31 renal.
Assay [15] relates to TK-10 renal.
Assay [16] deals with ACHN renal.
The subject of assay [17] is CAKI-1 renal.
Assay [18] relates to A498 renal.
Assay [19] has as its system MOLT-4 leukemia.
For assay [20], the system named is CCRF-CEM leukemia.

This is part of a sample that, as a whole, favours compounds with a hit. Of some 83,000 tested, about 20% had one in any assay.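 Assay: single dose, 48 h. Readout: percent growth (0 = no net growth; negative = cell death). Active: <10.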 Unmarked numbers belong to inactive results. Active and inactive are the calls of the source.

For `CN(C)CCC(CCN(C)C)(C(=O)O)c1ccccc1`, the growth is 99.7% in [1]; 96.6% in [2]; 97.2% in [3]; 101% in [4]; 102% in [5]; 92.7% in assay [6]. The growth in assay [7] is 102%; in assay [8], 103%; in [9] it was 106%; in assay [10] it was 105%; in [11] it was 102%; in assay [12] it was 107%. The growth was 98.4% in assay [13]; 88.3% in assay [14]; 106% in [15]; 98.5% in [16]; 95.4% in assay [17]; 90.4% in [18]. The growth in assay [19] is 109%.
For the molecule `Cc1cc2oc(/C=C/c3ccccc3)cc(=O)c2c(C)c1Cl`, the growth was 95.7% in assay [1]; 107% in [2]; 116% in assay [3]; 89.8% in assay [4]; 94.3% in assay [5]; 96.7% in [6]. In addition, the growth is 96% in assay [7]; 90.5% in assay [8]; 109% in assay [9]; 94.6% in [10]; 103% in assay [11]; 101% in [12]. Moreover, the growth in [13] was 99.1%; in assay [14], 94.4%; in [15] it was 91.6%; in assay [16], 110%; in assay [17], 84.6%; in assay [18], 142%. The growth was 99.2% in assay [20] and 62.6% in [19].
As to `Cc1cccc(-c2nc(C(C)C)sc2-c2ccnc(NCCCNS(=O)(=O)c3ccc(Cl)cc3)c2)c1`, the growth in assay [1] is 36.5%; in assay [2], 16.9%; in assay [3] it was 97.5%; in assay [4] it was 89.6%; in assay [5] it was 73%; in [6] it was 50%. Besides, the growth in [7] was 87.6%; in [8] it was 96.4%; in [9], 75%; in [10], 90.6%; in assay [11] it was 79%; in assay [12], 78.4%. Further, the growth in assay [13] was 73%; in assay [14], 75.3%; in assay [15], 80.1%; in [16] it was 75.6%; in assay [17] it was 85%; in assay [18], 79%. The growth in assay [19] was 52.3%.
In the case of `C[C@@H]1NC(=O)[C@H](Cc2ccccc2)N(Cc2cccnc2)C1=O`, the growth in [1] is 103%; in assay [2], 102%; in assay [3] it was 85.1%; in assay [4] it was 96.1%; in assay [5], 91.1%; in assay [6], 94.1%. The growth in assay [7] is 101%; in [8] it was 92.7%; in [9] it was 98.5%; in [10], 112%; in [11], 96.7%; in assay [12] it was 109%. The growth in assay [13] is 93.6%; in [14] it was 89%; in assay [15], 95%; in [16] it was 97.3%; in assay [17] it was 90.2%; in assay [18], 63.5%. Moreover, the growth in assay [20] was 109%; in [19] it was 101%.
`COc1ccc2c(c1)oc1c(C)c3c(c(C)c12)C(=O)N(CCOS(C)(=O)=O)C3=O`: the growth in [1] is 102%; in assay [2], 101%; in [3] it was 103%; in assay [4], 95.4%; in assay [5], 108%; in assay [6], 96.5%. In addition, the growth in [7] is 101%; in assay [8] it was 87.8%; in assay [9], 90.3%; in assay [10] it was 102%; in assay [11], 101%; in assay [12], 107%. Moreover, the growth in assay [13] is 94%; in [14], 88.2%; in assay [15], 124%; in assay [16], 97.1%; in [17], 95.4%; in [18], 129%. Further, the growth was 100% in [20] and 94.7% in assay [19].
Turning to `Cc1ccccc1N1CCN(C(=S)c2ccccc2)CC1`, the growth in assay [1] is 98.8%; in assay [2], 96.2%; in assay [3], 84.7%; in assay [4] it was 98.8%; in assay [5] it was 93.4%; in [6], 101%. The growth in assay [7] was 96.8%; in [8], 82.9%; in assay [9] it was 92.3%; in assay [10], 109%; in assay [11] it was 85%; in assay [12] it was 96.1%. Also, the growth in assay [13] was 96.6%; in assay [14], 82.1%; in [15] it was 108%; in [16], 106%; in assay [17], 75.3%; in assay [18], 101%. The growth was 114% in assay [20] and 106% in [19].
For `COc1ccc(Nc2ncc(C#N)c(NCCCNC(=O)C3CCC3)n2)cc1`, the growth in assay [1] is 49.7%; in assay [2] it was 61.9%; in [3], 58.1%; in assay [4], 68.9%; in assay [5], 60.1%; in [6], 71.9%. Besides, the growth in [7] is 92%; in assay [8], 78.1%; in assay [9] it was 32.6%; in assay [10], 103%; in assay [11] it was 80.6%; in [12] it was 87.3%. Also, the growth was 35.3% in assay [13]; 11.1% in [14]; 41.4% in [15]; 48.1% in assay [16]; 26.3% in assay [17]; 52.8% in [18]. The figures for the growth in [20] and in assay [19] were 45.5% and 34.7%, respectively.
Turning to `O=c1cc(CNc2cc(F)cc(F)c2)c2ccc(I)cc2[nH]1`, the growth in assay [1] is 32.1%; in [2] it was 8.99% (active); in assay [3] it was -9.56% (active); in [4], 49.8%; in [5], 31.8%; in [6], 26.7%. The growth in [7] was 18.5%; in [8], 36.7%; in assay [9], 41%; in assay [10], 64%; in [11], 39.2%; in [12], 44%. The growth was 51.7% in [13]; 39.7% in assay [14]; 53.3% in assay [15]; 36.3% in assay [16]; 26.6% in [17]; 3.87% (active) in [18]. The growth in assay [20] is 14.8%; in assay [19], 28.1%.
